# Hit rate of the full screen: of about 69,000 compounds, about 8,600 (12%) showed an effect of 50% or more. Many of the other results were omitted from the sample, so strong results are more common in it than they were.
# System: Plasmodium berghei
# Assay: Screen against P. berghei liver stage (PbLuc), transformed with Luciferase, at 10uM
# Format: functional, HepG2
# Conditions: tested at 10 uM
row,SMILES,INHIBITION
1,CCN1C(=O)CCC12CCC(NC(=O)c1ccncc1F)CC2 (stereo not drawn),38.3%
2,CC(C)N(C)Cc1nnc2n1CCN(S(=O)(=O)C1CC1)CC2,29%
3,O=C([C@H]1CC[C@@H]2[C@@H](CCN2Cc2ccc(F)cc2)O1)N1CCCO1,-11.6%
4,O=S(=O)(C1CC1)N1CCO[C@@H]2CC(COCc3cccnc3)C[C@H]21 (stereo partly drawn),34.5%
5,CCc1nc2n(n1)CC(NCc1nc3ccccc3nc1C)CC2 (stereo not drawn),53.3%
6,Cc1ccc(CN2CCCn3nnc(COCCN(C)C)c3C2)s1,54.8%
7,Cc1cccc(-n2cc(CNc3ncnc4c3CCNCC4)cn2)c1,16%
8,CC(C)=CCN1CCN(C(=O)c2cc(C(C)C)no2)[C@H]2CS(=O)(=O)C[C@H]21,-7.25%
9,O=C(O)c1nnn(-c2ccccc2)c1-c1ccncc1,54%
10,Cc1cc(CN2CCN(C(=O)NC(C)c3ccc(C)o3)CC2)on1 (stereo not drawn),13.75%
11,c1ccc(-c2noc(CN3CCc4cncnc4C3)n2)nc1,72.9%
12,CCc1nc(CN2CCCN(C(=O)c3ccnc(C)n3)CC2)cs1,25.5%
13,CC(=O)NC1CCCN(C(=O)NCCOc2ccc3c(c2)OCO3)C1 (stereo not drawn),15.6%
14,COCCOc1ccc(NC(=O)C2CC(=O)N(C3CC3)C2)cn1 (stereo not drawn),4.71%
15,CN(Cc1ccncc1)Cc1nccn1Cc1ccccc1,-46.4%
16,O=C(NCCN1CCCC1)c1ccc2c(-c3nccs3)noc2c1,28.2%
17,Cc1cc(C)n(C2CN(CCC(N)=O)C2)n1,-4.96%
18,Cc1ccc2nc(C)c(C)c(C(=O)N3CCC4(CCO4)CC3)c2c1,33.3%
19,CCOCCCn1c(NC(=O)c2cc(C)no2)nc2ccccc21,5.7%
20,Cc1cnc(CN2CCN(C(C)c3nc(C)no3)CC2)cn1 (stereo not drawn),-14.8%
21,CCOc1cc(NC(=O)N(C)Cc2ncnn2C)ccc1C,50.1%
22,Cn1ccc(C(=O)N2CCOC(c3ccccn3)C2)cc1=O (stereo not drawn),-5.71%
23,Cc1nc(Nc2nccs2)cc(C2CCCN2C2CCOCC2)n1 (stereo not drawn),52.3%

row,SMILES,INHIBITION
1,O=C(NCC1CC1)C1CN(c2ncccn2)Cc2ccnn2C1 (stereo not drawn),31.2%
2,CN(C)CCN1CCOCC2(CCCN(C(=O)c3cccc(O)c3)C2)C1 (stereo not drawn),4.61%
3,COc1cccc(CNCc2cccnc2)c1,13.7%
4,O=C(NCCc1coc(-c2ccc(F)cc2)n1)NCC1CCOC1 (stereo not drawn),13.8%
5,COCCOC(=O)N1CCN2C[C@@H](CO)[C@H](c3ccccc3)[C@H]2C1,-8.8%
6,Fc1cccc(-c2c[nH]c([C@@H]3COCCN3C3CCOCC3)n2)c1,-24.1%
7,CN1CCCC1CNC(=O)CCCOc1ccc(I)cc1 (stereo not drawn),18.625%
8,CN1CCS(=O)(=O)[C@@H]2CCN(C(=O)CC(C)(C)C)CC[C@@H]21,35.8%
9,CNC(=O)[C@H]1C[C@@H]2CN(C(=O)c3ccc(C)nc3)C[C@@H]2N1C(C)C,11.3%
10,CC(NCC1(N(C)C)CCOCC1)c1ccc(SC(F)F)cc1 (stereo not drawn),40.5%
11,COC(=O)N1CCN(c2ncnc3nc(C)cc(C)c23)CC1,20%
12,CC(=O)Nc1ccc(SCC(O)COCc2ccco2)cc1 (stereo not drawn),26.9%
13,CC(=O)N1CCCC1c1cccc(Cc2ccccc2F)n1 (stereo not drawn),14.8%
14,Cc1cnn(-c2cccc(N3CCCCC3)n2)c1,39.3%
15,Cc1nccc(-c2cccc(NCC(=O)N3CCCCCCC3)c2)n1,18.9%
16,CCCN(Cc1cnn(C)c1)S(=O)(=O)c1cc(C)cc(F)c1,-6.11%
17,Cc1occc(=O)c1OCc1noc(C(=O)NC2CCCC2)n1,6.67%
18,NC(=O)C(NC(=O)CCc1ccc(Cl)s1)c1ccccc1 (stereo not drawn),-19.7%
19,CCOc1ccccc1N1CCN(C(=O)NCc2cc[nH]n2)CC1,49.8%
20,CCCc1nc(CN(CC)Cc2ccc(S(C)(=O)=O)cc2)no1,-21.9%
21,Cn1cc(N2CCC3(CCCN(Cc4ccoc4)C3)C2=O)cn1 (stereo not drawn),-2.72%
22,CC1CCC(NC(=O)CNC2(c3cccc(Br)c3)CCOCC2)CC1 (stereo not drawn),-7.46%
23,CN1CCC(N(Cc2ccco2)S(=O)(=O)c2cc(Br)ccc2Br)CC1,69.8%

row,SMILES,INHIBITION
1,CCn1nc(C)c2nc(C(C)C)nc(NCCCn3cccn3)c21,50.7%
2,COCCNC(=O)[C@H]1C[C@@H]2CCN(c3ncccn3)C[C@@H]2O1,25.3%
3,Cn1cc(C(=O)NC[C@@H]2OC[C@H]3CN(S(C)(=O)=O)CC[C@H]32)cn1,18.5%
4,Cc1ccoc1C(=O)NC1CCN(Cc2ccccc2F)CC1,44.1%
5,CCc1c(C)nc2cc(C3CCN(Cc4cccc(F)c4)C3)nn2c1O (stereo not drawn),77.3%
6,Cc1[nH]c2ccccc2c1-c1ccnc(N[C@H](CO)CC(C)C)n1,56%
7,CC(C)c1nnc2n1CCN(C(=O)c1ccnc(-n3ccnc3)c1)C2,31.2%
8,CC(CS(C)(=O)=O)N(C(=O)Nc1cc(F)ccc1Cl)C1CC1 (stereo not drawn),3.63%
9,Cc1ccc([C@@H]2CN(C(=O)c3ccccc3C)C[C@H]2N(C)C)cc1,39.5%
10,Cc1cnn(CC2CN(CC(=O)Nc3cc(C)on3)CCO2)c1 (stereo not drawn),16.85%
11,CCOc1ccc(CN(C)C2CCN(c3cc(C)nn3C)C2=O)cc1 (stereo not drawn),24.7%
12,CCC(CN1CCN(C)CC1)NC(=O)C1(c2cccc(F)c2)CC1 (stereo not drawn),37.5%
13,O=C(CC1CC1)N[C@@H]1CN(C(=O)c2ccoc2)C[C@@H]2CCCO[C@@H]21,71.1%
14,O=C(c1cccnc1)N1C[C@H]2CC[C@@H](C1)N(Cc1ccc(F)cc1Cl)C2,-30%
15,Cc1nc(C)n(CC2CCCN(c3ncnc4ccsc34)C2)n1 (stereo not drawn),83.1%
16,COc1nc2c(cc1C(=O)N1CCCOC(CN3CCCC3)C1)CCC2 (stereo not drawn),54.5%
17,Cc1ccc(CN(Cc2ccccn2)C(=O)C2CCCCCN2C)s1 (stereo not drawn),27.6%
18,COCC1CC2(CCN(C(=O)c3cncc(C)c3)CC2)CO1 (stereo not drawn),-26.1%
19,O=C(NCC1CCS(=O)(=O)C1)c1ccc(NC(=O)c2ccco2)cc1 (stereo not drawn),18.6%
20,O=c1cc(Cn2cncn2)nc2n1CCCN(Cc1ccoc1)C2,20.5%
21,CC(C)OC[C@H]1CCC[C@]12CN(S(=O)(=O)c1cn(C)cn1)CCO2,1.7%
22,Cn1nc(COc2cccnc2)c2c1CCN(CC1CC1)C2,61.1%

# From ChEMBL document CHEMBL4513216, “Probing the Open Global Health Chemical Diversity Library for Multistage-Active Starting Points for Next-Generation Antimalarials” (ACS Infect Dis, 2020)
